CYP2C19 act: activators of human cytochrome P450 2C19 | recombinant CYP2C19, luciferin-H EGE luminescence; active compounds read high; 0 = fully inhibited enzyme, 1 = untreated enzyme | activation factor at 5 µM | 96,000 tested, under 10 active;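 active means activation factor of at least 2 at 5 µM in the primary screen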;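 further: 0 = wells with 2.5 mM tranylcypromine and 1 = vehicle-only wells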
Target sequence (P33261 whole entry, looked up): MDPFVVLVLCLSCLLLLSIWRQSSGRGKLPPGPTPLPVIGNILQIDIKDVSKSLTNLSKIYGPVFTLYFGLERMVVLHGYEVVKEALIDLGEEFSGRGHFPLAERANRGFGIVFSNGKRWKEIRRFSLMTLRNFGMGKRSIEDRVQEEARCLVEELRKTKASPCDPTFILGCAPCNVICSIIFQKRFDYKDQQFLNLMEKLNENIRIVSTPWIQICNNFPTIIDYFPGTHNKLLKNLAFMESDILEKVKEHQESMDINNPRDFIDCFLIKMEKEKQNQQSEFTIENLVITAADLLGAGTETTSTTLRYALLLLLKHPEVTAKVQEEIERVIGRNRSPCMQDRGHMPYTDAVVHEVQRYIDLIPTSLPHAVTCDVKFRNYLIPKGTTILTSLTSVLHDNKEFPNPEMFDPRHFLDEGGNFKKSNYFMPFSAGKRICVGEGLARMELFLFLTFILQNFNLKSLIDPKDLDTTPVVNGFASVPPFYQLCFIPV
CYP2C9 inh: human CYP2C9 inhibition; P11712; CYP2C9 Supersomes, luciferin-H conversion, luminescence; actives 20% (n = 96,000); inhibition, % at 5 µM;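 active means blocking of liver enzyme CYP2C9 beyond about 50% at 5 µM, limit read from the data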
PostGolgi yeast: growth inhibition of a yeast mutant, post-Golgi transport screen; post-Golgi transport phenotypic cell assay; inhibition, % at 10 µM; actives 0.9% (n = 98,000);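 further: yeast cells grown in 1536-well plates; yeast grown about 18 h at 30C before absorbance read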
PostGolgi ctrl: growth of the yeast control strain, post-Golgi counter-screen; efflux-deficient yeast background strain, growth absorbance A615, 16 h; inhibition, % at 10 µM; actives 5% (n = 98,000); AID 738
CYP2C19 inh: inhibitors of human CYP2C19 | P33261 | CYP2C19 Supersomes, luciferin-H EGE luminescence, 30 min | inhibition, % at 5 µM | AID 778 | actives 21% (n = 96,000);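 active means CYP2C19 inhibition above a set limit at 5 µM in the primary screen, cut at about 50% in these data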;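 further: plate controls were negative control wells for no effect and 2.5 mM tranylcypromine positive control for full effect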
CYP2C9 activ: CYP2C9 (human) activation; P11712; recombinant CYP2C9, luciferin-H conversion, luminescence; active compounds read high; factor 1 = untreated enzyme, 0 = blocked; activation factor at 5 µM; actives 1.4% (n = 96,000);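 active means activation factor of 2 or more for CYP2C9 at a 5 µM dose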;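 further: 0 = sulfaphenazole-blocked wells and 1 = vehicle-only wells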
* marks the source's active call; other numbers are inactive results; x = no result given. Compounds with a hit are over-represented: about 32% of the library has one in this group of screens. Unless noted, no stated cut-off is given here; in the data, active means inhibition above about 30%; inactive means the rest.

SMILES	CYP2C19 act	CYP2C9 inh	PostGolgi yeast	PostGolgi ctrl	CYP2C19 inh	CYP2C9 activ
C1CCC(c2nn3c(-c4n[nH]c5c4CCC5)nnc3s2)CC1	0.1	32	10	5	87*	0.7
Cn1c(=O)c2c(nc(OCC3COC(C)(C)O3)n2Cc2ccccc2F)n(C)c1=O (stereo not drawn)	0.9	26	0	4	9	0.7
CCCCC(C(=O)NCCC(C)C)N(CCCN1CCOCC1)C(=O)c1snc(C(N)=O)c1N (stereo not drawn)	1	-2	2	5	2	1
CCOC(=O)c1sc(=S)n(-c2ccccc2OC)c1N	0.8	56*	5	5	24	0.4
COc1ccc(C2=NOC3(CC(=O)N(c4ccc(C)cc4)C3=O)C2)c(OC)c1 (stereo not drawn)	1.1	2	-3	-4	-6	1
CC(=O)c1ccc(-n2c(C)ccc2-c2ccccc2)cc1	0.1	80*	15	10	91*	0.2
OC(CN1C2=NCCN2c2ccccc21)c1ccc2c(c1)OCO2 (stereo not drawn)	0.9	15	6	6	12	0.8
CC1CCCC(C(=O)O)N1C(=O)CCSSCCC(=O)N1C(C)CCCC1C(=O)O (stereo not drawn)	1.1	-14	-7	10	-12	1.1
Cc1nc(SCC(=O)NCCc2ccccc2)c2oc3ccccc3c2n1	0.4	58*	-19	-2	65*	0.4
Cc1ccc(N=N/C(=C\O)C(=O)c2ccncc2)cc1	0	88*	0	10	95*	0.1
O=C(CNS(=O)(=O)c1ccc(Br)s1)N1CCC(N2CCCCC2)CC1	0.8	19	1	0	22	0.8
COc1ccc2nc(Nc3nc(C)c(CCC(C)C)c(=O)[nH]3)nc(C)c2c1	0.4	58*	-1	31*	60*	0.4
Cc1cccc(-c2nc(NCCCN3CCOCC3)c3ccccc3n2)c1	0.4	84*	1	7	60*	0.2
COc1ccccc1Nc1nc(N)nc(-c2cc3ccccc3o2)n1	1.1	-13	-2	2	-10	1.1
CON1C(=O)C(=O)N(OC)C(C)(C)C1C (stereo not drawn)	1	3	5	31*	1	1
O=C(CCSc1nnc(-c2ccncc2)o1)Nc1ccc(Cl)cc1	0	84*	102*	99*	96*	0.2
Cc1ccc(CNC(=O)C2CNc3cc(C)ccc3O2)cc1 (stereo not drawn)	0.7	18	12	6	32	0.8
CCn1c(SCC(=O)Nc2cc(C)ccc2C)nc2c(c1=O)SC(C)C2 (stereo not drawn)	0.8	76*	2	8	20	0.2
CC(C)(Oc1ccc(Cl)cc1)C(=O)NCc1ccco1	0.9	52*	-8	2	11	0.5
CC1CCCN(Cc2cccc(Oc3ccccc3)c2)C1 (stereo not drawn)	0.3	11	2	9	67*	0.9
CCn1cc(C(=O)OCc2ccccc2)c(=O)c2ccc(C)nc21	0.9	-5	9	14	10	1.1
CCN1CCCC1CNC(=O)Cn1cccc1C(=O)c1ccccc1C (stereo not drawn)	0.8	15	-3	27	21	0.9
COc1cccc(C2=NOC(C(=O)NCC3CCCO3)C2)c1 (stereo not drawn)	0.9	-70	1	25	11	1.7
COc1ccc(-n2nnnc2-c2cnc3cc4c(cc3c2C)OCO4)cc1	0.7	46	-7	1	31	0.5
Fc1ccccc1/C=N/n1cnnc1	0.9	0	1	10	5	1
SMILES	CYP2C19 act	CYP2C9 inh	PostGolgi yeast	PostGolgi ctrl	CYP2C19 inh	CYP2C9 activ
Oc1ccc(-n2cnnn2)cc1	1.1	-41	3	2	-10	1.4
Cc1csc(SCC(=O)Nc2cccc3nsnc23)n1	0.4	77*	-6	7	55*	0.2
CN(c1ccccc1)S(=O)(=O)c1ccc(C(=O)Nc2nccs2)cc1	1.1	6	-13	10	-6	0.9
CCOc1ccccc1-n1c(N)c(C(N)=O)sc1=S	1	-8	8	8	-5	1.1
O=C1c2ccccc2C2(c3ccccc3)NCCN12 (stereo not drawn)	0.9	8	-3	5	8	0.9
Oc1ccccc1C1=Nc2ncnn2C(c2ccccc2)C1 (stereo not drawn)	0.5	48	7	-2	54*	0.5
FC(F)(F)C(F)(F)C(F)(F)c1nnc2ccc(N3CCOCC3)nn12	0.2	76*	-5	6	76*	0.2
COCCCn1c(SCC(=O)Nc2nnc(C)s2)nnc1-c1ccoc1C	0.9	82*	-10	4	15	0.2
CCCC(=O)N=C1SC2CS(=O)(=O)CC2N1c1ccc(C(C)=O)cc1 (stereo not drawn)	0.9	42	15	3	7	0.6
COc1ccc(N(CC(=O)Nc2ccc(F)c(Cl)c2)S(=O)(=O)c2c(C)noc2C)cc1	1	14	-1	4	4	0.9
CCOC(=O)Nc1cccc(OCC(=O)Nc2ccccc2OC)c1	x	x	-4	11	x	x
Cc1occc1-c1nnc(SCC(=O)Nc2nc3ccccc3s2)o1	0.2	75*	0	-5	79*	0.2
CC(C)C(=O)Nc1ccc(NC(=O)c2cc3ccccc3o2)cc1	0.8	50	-13	5	24	0.5
CSc1cccc(NC(=O)C2CCN(S(=O)(=O)c3ccc(F)cc3)CC2)c1	0.8	-4	-8	4	23	1
CN1CCC2(CC1)C1CN(C)CC=C1C(C#N)=C(N)C2(C#N)C#N (stereo not drawn)	1	3	-1	4	1	1
COc1ccc(NC(=S)Nc2nc(CC(=O)Nc3ccccc3OC)cs2)cc1	0.9	28	2	12	6	0.7
COc1ccc(N2C(=O)NC(NC(=O)c3ccncc3)(C(F)(F)F)C2=O)cc1 (stereo not drawn)	0.6	55*	4	7	35	0.4
O=C(CCSc1nnc(-c2ccncc2)o1)Nc1ccccc1Cl	0.1	61*	-4	1	87*	0.4
Cc1cc(C)n2cc(CSc3nnnn3-c3ccccc3C)nc2n1	0.6	-174	4	5	35	2.7*
Cc1cccc(NC(=O)CSc2nc3ccc(N4C(=O)c5ccccc5C4=O)cc3s2)c1C	0.7	70*	3	3	30	0.3
O=S(=O)(/N=C(\Sc1ccccc1)c1ccccc1)c1ccc(Cl)cc1	0.8	62*	-2	8	16	0.4
O=C(O)c1ccc2c(c1)ncn2C1CCCCCC1	x	x	0	-1	x	x
CSc1ncc(Cl)c(C(=O)C(C#N)c2nc3c(C)cc(C)cc3c(=O)[nH]2)n1 (stereo not drawn)	x	x	-2	22	x	x
CCc1nn(C(C)C(=O)NCCc2ccc(OC)c(OC)c2)c(=O)c2cc3occc3n12 (stereo not drawn)	1	17	-9	5	3	0.8
Fc1cccc(NC(=S)Nc2ccc(Br)cc2)c1	0.2	58*	1	23	82*	0.4
